PubChem BioAssay (EPA / NIEHS)
Values joined by “and” are separate entries in the source; they are usually repeats but may differ in a detail not shown here. Identical values can stand only once. Some compounds were tested as several samples or in several runs, with calls that do not always agree. Active and inactive are the calls of the source. The calls were made as follows: active = hit-call score of the fitted dose curve at least 0.9, where 1 is the maximum; inactive = score below 0.9.

Key:
[1] = read-out: Human Leukocyte Antigen - DR isotype (HLADR), HLA-DRA (gene 3122); assay: BSK_BE3C_HLADR: BioMAP Diversity Plus: BE3C Assay for Human Leukocyte Antigen - DR isotype (HLADR) Biomarker Activity (AID 2283032); settings: primary human bronchial epithelial cells; actives raise or lower the signal
Outline: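 Human primary bronchial epithelial cells (BE3C system) exposed to compound for 24 hours; cell-surface HLA-DR measured by ELISA, fitted bidirectionally relative to DMSO. Total protein by SRB in parallel cultures tracked cytotoxicity.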

[2] = read-out: Vascular cell adhesion molecule 1 (VCAM1), VCAM1 (gene 7412); assay: BSK_4H_VCAM1: BioMAP Diversity Plus: 4H Assay for Vascular cell adhesion molecule 1 (VCAM1) Biomarker Activity (AID 2283033); settings: primary human endothelial cells (HUVEC); actives raise or lower the signal
Outline: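 Primary human umbilical vein endothelial cells, 4H stimulation system, treated for 24 h; cell-surface VCAM-1 quantified by ELISA. Bidirectional fitting against DMSO; cytotoxicity tracked by SRB total-protein staining in parallel cultures.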

[3] = read-out: Interferon-gamma inducible Protein 10 (IP10), CXCL10 (gene 3627); assay: BSK_BE3C_IP10: BioMAP Diversity Plus: BE3C Assay for Interferon-gamma inducible Protein 10 (IP10) Biomarker Activity (AID 2283034); settings: primary human bronchial epithelial cells; actives raise or lower the signal
Outline: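 Primary human bronchial epithelial cells, with IP-10 measured by ELISA 24 hours after chemical dosing. Bidirectional fit against DMSO; cytotoxicity checked by SRB total protein staining in parallel cultures.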

[4] = read-out: Monokine induced gamma interferon (MIG), CXCL9 (gene 4283); assay: BSK_BE3C_MIG: BioMAP Diversity Plus: BE3C Assay for Monokine induced gamma interferon (MIG) Biomarker Activity (AID 2283035); settings: primary human bronchial epithelial cells; actives raise or lower the signal
Outline: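 ELISA read-out of MIG in human lung bronchial epithelial primary cultures, 24 h post-dosing. Bidirectional curve fit vs DMSO baseline.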

[5] = read-out: Transforming growth factor beta 1 (TGFb1), TGFB1 (gene 7040); assay: BSK_BE3C_TGFb1: BioMAP Diversity Plus: BE3C Assay for Transforming growth factor beta 1 (TGFb1) Biomarker Activity (AID 2283036); settings: primary human bronchial epithelial cells; actives raise or lower the signal
Outline: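 Primary human bronchial epithelial cells dosed with chemical; TGF-b1 measured by ELISA 24 h after dosing. Bidirectional curve fitting against DMSO negative control; SRB total-protein staining in parallel cultures gauged cytotoxicity.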

[6] = read-out: Plasminogen activator inhibitor-1 (PAI1), SERPINE1 (gene 5054); assay: BSK_BE3C_PAI1: BioMAP Diversity Plus: BE3C Assay for Plasminogen activator inhibitor-1 (PAI1) Biomarker Activity (AID 2283037); settings: primary human bronchial epithelial cells; actives raise or lower the signal
Outline: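 Primary human bronchial epithelial cells (BE3C system) exposed 24 h; PAI-1 quantified by ELISA. Parallel sulforhodamine B staining of total protein flags cytotoxicity. Bidirectional fit versus DMSO.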

[7] = read-out: urokinase plasminogen activator (uPA), PLAU (gene 5328); assay: BSK_BE3C_uPA: BioMAP Diversity Plus: BE3C Assay for urokinase plasminogen activator (uPA) Biomarker Activity (AID 2283038); settings: primary human bronchial epithelial cells; actives raise or lower the signal
Outline: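 ELISA read-out of uPA in human lung primary bronchial epithelial cultures, 24 h post-dosing. Gain or loss of signal fitted bidirectionally relative to DMSO baseline; cytotoxicity checked in parallel cultures via SRB total protein stain.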

[8] = read-out: Urokinase-type plasminogen activator receptor (uPAR), PLAUR (gene 5329); assay: BSK_BE3C_uPAR: BioMAP Diversity Plus: BE3C Assay for Urokinase-type plasminogen activator receptor (uPAR) Biomarker Activity (AID 2283039); settings: primary human bronchial epithelial cells; actives raise or lower the signal
Outline: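 Primary human bronchial epithelial cells dosed for 24 h; uPAR quantified by ELISA with bidirectional fitting against DMSO. Overt cytotoxicity assessed in parallel cultures by SRB total-protein staining (0.1% SRB, 560 nm).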

[9] = read-out: Interleukin-6 (IL6), IL6 (gene 3569); assay: BSK_CASM3C_IL6: BioMAP Diversity Plus: CASM3C Assay for Interleukin-6 (IL6) Biomarker Activity for (AID 2283040); settings: primary human coronary artery smooth muscle cells; actives raise or lower the signal
[10] = read-out: Tissue plasminogen activator (tPA), PLAT (gene 5327); assay: BSK_BE3C_tPA: BioMAP Diversity Plus: BE3C Assay for Tissue plasminogen activator (tPA) Biomarker Activity (AID 2283041); settings: primary human bronchial epithelial cells; actives raise or lower the signal
Outline: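 Primary human bronchial epithelial cells in the BE3C system, exposed to compound for 24 h. tPA was quantified by ELISA; DMSO served as baseline, with gain or loss of signal fitted. Cytotoxicity checked in parallel cultures by SRB total-protein staining.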

[11] = read-out: Interleukin-8 (IL8), CXCL8 (gene 3576); assay: BSK_CASM3C_IL8: BioMAP Diversity Plus: CASM3C Assay for Interleukin-8 (IL8) Biomarker Activity (AID 2283042); settings: primary human coronary artery smooth muscle cells; actives raise or lower the signal;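 also: IL-8 protein level quantified by ELISA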
[12] = read-out: Human Leukocyte Antigen - DR isotype (HLADR), HLA-DRA (gene 3122); assay: BSK_CASM3C_HLADR: BioMAP Diversity Plus: CASM3C Assay for Human Leukocyte Antigen - DR isotype (HLADR) Biomarker Activity (AID 2283043); settings: primary human coronary artery smooth muscle cells; actives raise or lower the signal;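 also: cell-surface HLA-DR protein level quantified by ELISA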
[13] = read-out: Macrophage colony-stimulating factor (MCSF), CSF1 (gene 1435); assay: BSK_CASM3C_MCSF: BioMAP Diversity Plus: CASM3C Assay for Macrophage colony-stimulating factor (MCSF) Biomarker Activity (AID 2283044); settings: primary human coronary artery smooth muscle cells; actives raise or lower the signal;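 also: M-CSF protein amount quantified by ELISA after 24 h exposure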
[14] = read-out: Low-density lipoprotein receptor (LDLR), LDLR (gene 3949); assay: BSK_CASM3C_LDLR: BioMAP Diversity Plus: CASM3C Assay for Low-density lipoprotein receptor (LDLR) Biomarker Activity (AID 2283045); settings: primary human coronary artery smooth muscle cells; actives raise or lower the signal;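 also: LDLR protein level on the cell surface quantified by ELISA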
[15] = read-out: Monocyte Chemoattractant Protein-1 (MCP1), CCL2 (gene 6347); assay: BSK_CASM3C_MCP1: BioMAP Diversity Plus: CASM3C Assay for Monocyte Chemoattractant Protein-1 (MCP1) Biomarker Activity (AID 2283046); settings: primary human coronary artery smooth muscle cells; actives raise or lower the signal;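 also: MCP-1 level quantified by ELISA 24 h after dosing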
[16] = BSK_CASM3C_Proliferation: Cell Proliferation Assessment in the BioMAP Diversity Plus: CASM3C Assay (AID 2283047); settings: primary human coronary artery smooth muscle cells;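 also: sulforhodamine B total protein stain as relative cell number at 560 nm; sub-confluent cells exposed 48 h before staining; fitted both ways against DMSO so gain or loss of cell number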
[17] = read-out: Monokine induced gamma interferon (MIG), CXCL9 (gene 4283); assay: BSK_CASM3C_MIG: BioMAP Diversity Plus: CASM3C Assay for Monokine induced gamma interferon (MIG) Biomarker Activity (AID 2283048); settings: primary human coronary artery smooth muscle cells; actives raise or lower the signal;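 also: MIG protein level measured by ELISA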
[18] = read-out: serum amyloid A (SAA), SAA1 (gene 6288); assay: BSK_CASM3C_SAA: BioMAP Diversity Plus: CASM3C Assay for serum amyloid A (SAA) Biomarker Activity (AID 2283049); settings: primary human coronary artery smooth muscle cells; actives raise or lower the signal;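 also: SAA protein level quantified by ELISA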
[19] = BSK_CASM3C_SRB: Viability Assessment in the BioMAP Diversity Plus: CASM3C Assay (AID 2283050); settings: primary human coronary artery smooth muscle cells
[20] = read-out: Thrombomodulin, THBD (gene 7056); assay: BSK_CASM3C_Thrombomodulin: BioMAP Diversity Plus: CASM3C Assay for Thrombomodulin Biomarker Activity (AID 2283051); settings: primary human coronary artery smooth muscle cells; actives raise or lower the signal;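 also: thrombomodulin protein level measured by ELISA 24 h after dosing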

Measured: AC50

CCCCCCCCCCCCCCCS(=O)(=O)Oc1ccccc1
inactive: all assays above

CCc1nn(C2CCCCC2)c2cc(C3(C#N)CCC(C(=O)O)CC3)ccc12 (stereo not given)
active: [1] 31 µM | [2] 27 µM | [3] 15.2 µM | [4] 28 µM | [6] 4.33 µM | [7] 3.48 µM | [8] 5.01 µM | [9] 11.1 µM | [12] 4.52 µM | [13] 0.657 µM | [14] 1.47 µM | [15] 7.23 µM | [16] 4.09 µM | [17] 13.1 µM
inactive: [5] | [10] | [11] | [18] | [19] | [20]

CC(C)CCCCCCOC(=O)CCCCC(=O)OCCCCCCC(C)C
inactive: all assays above

CCCCCCCCOC(=O)CCCCCCCCC(=O)OCCCCCCCC
inactive: all assays above

CCCCCCCCCCCCCC[N+](C)(C)C
active: [1] 3.18 µM | [2] 2.83 µM | [3] 3.88 µM | [4] 8.17 µM | [5] 1.52 µM | [6] 2.63 µM | [7] 4.85 µM | [8] 4.06 µM | [9] 9.39 µM | [10] 883 nM | [11] 10.8 µM | [12] 5.99 µM | [13] 4.57 µM | [14] 8.07 µM | [15] 5.83 µM | [16] 5.31 µM | [17] 11.8 µM | [18] 2.89 µM | [19] 5.35 µM | [20] 5.06 µM

CC(C)(C)c1cccc(C(C)(C)C)c1O
inactive: all assays above

CCC(=C(c1ccc(O)cc1)c1ccc(OCCN(C)C)cc1)c1ccccc1
inactive: [20]
active: [1] 8.64 µM | [2] 10.3 µM | [3] 8.38 µM | [4] 9.95 µM | [5] 9.79 µM | [6] 12 µM | [7] 9.93 µM | [8] 9.55 µM | [9] 24.6 µM | [10] 8800 nM | [11] 24.4 µM | [12] 17.4 µM | [13] 18.4 µM | [14] 22.7 µM | [15] 24 µM | [16] 9.11 µM | [17] 24.8 µM | [18] 22.8 µM | [19] 22.2 µM

OCCC(F)(F)C(F)(F)C(F)(F)C(F)(F)C(F)(F)C(F)(F)C(F)(F)C(F)(F)F
active: [1] 18.3 µM and 24.1 µM | [2] 41.3 µM and 22.7 µM | [3] 12.7 µM and 17.9 µM | [4] 33.5 µM and 28.7 µM | [6] 16.7 µM and 24.8 µM | [7] 27.9 µM and 27.7 µM | [8] 20.9 µM and 22.9 µM | [10] 11.6 µM and 14 µM | [11] 42.7 µM | [12] 20 µM and 27.5 µM and 18.9 µM | [13] 38.6 µM and 30 µM | [14] 58.8 µM and 55.4 µM | [15] 48.6 µM and 47.4 µM | [16] 20 µM and 22.5 µM and 21.8 µM | [17] 46.4 µM and 46.8 µM | [18] 43 µM and 37.9 µM | [19] 48.7 µM and 40.5 µM
inactive: [1] | [2] | [3] | [4] | [5] | [6] | [7] | [8] | [9] | [10] | [11] | [13] | [14] | [15] | [17] | [18] | [19] | [20]

OC1CCCCC1
active: [11] 14.8 µM | [18] 23.1 µM
inactive: all other assays above

O=[N+]([O-])c1ccc(O)cc1
inactive: all assays above
